Here are results for 40 compounds from PubChem BioAssay (NCI).

Compounds without any hit were thinned out: in the full panel of roughly 79,000, 15% have a hit. Values without a mark were called inactive. The source made the active and inactive calls. Cut-off read from the data, not from the text of the source: active = growth inhibition above about 70%; inactive = the rest.

A short description of the first assay: NCI Yeast Anticancer Drug Screen. Data for the bub3 strain (AID 167). The settings on record: S. cerevisiae bub3 mutant strain, at 50.0 µM, stronger effect = higher value. The essentials:
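Mutant yeast screening strain plus compound; vehicle-treated cultures serve as the 0% inhibition reference.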
Turning to `COc1ccc([N+](=O)[O-])c2c1CONC2(C)C(=O)O` (stereo not given), the growth inhibition was 3.75%.
Consider `COC(=O)C(C(=O)C(=O)Nc1ccccc1C(C)=O)c1nc2ccc(Cl)cc2[nH]c1=O` (stereo not given), for which the growth inhibition was -19.3%.
On to `CCCCCCCCCCCCCCCCCC1(c2ccccc2)NC(=O)NC1=O` (stereo not given), for which the growth inhibition is 5.8%.
For the compound `CCCCCCCCCC(=O)N/N=C/c1cccnc1`, the growth inhibition is 71.1% (active).
Take `N#C/C(=C(/Cc1ccc(F)cc1)NP(=O)(c1ccccc1)c1ccccc1)c1ccc(F)cc1`: the growth inhibition is 2.6%.
`CCCCCCCCCCCCCCCCC1=C(C(=O)OC)NC(N)=NC1O` (stereo not given): the growth inhibition was 4.7%.
Consider `C=CC1CNCCC1CC(=O)OCC` (stereo not given), for which the growth inhibition was 4.45%.
As to `C#Cc1cccc(N=Cc2cc(Cl)cc(C)c2O)c1`, the growth inhibition is 37.7%.
With `O=C(c1ccccc1)C1Nc2ccccc2CO1` (stereo not given), the growth inhibition was -1.6%.
As to `ClC(Cl)C1OCCOCCO1`, the growth inhibition is -0.35%.
`CCC(CC)C(=O)NCC(=O)NO`: the growth inhibition was 0.6%.
Turning to `OC(CNc1ccc(Cl)cc1)CN1CCOCC1` (stereo not given), the growth inhibition is -3.7%.
Regarding `[N-]=[N+]=NC[C@H]1OCO[C@H](CN=[N+]=[N-])[C@H]2OCCOCCOc3ccccc3OCCOCCO[C@@H]21`, the growth inhibition is -30.9%.
For `CCOC(=O)C(=CNc1ccc(NC2=NCC(C)S2)cc1)C(=O)OCC` (stereo not given), the growth inhibition is -35.8%.
Regarding `CC(=O)Nc1ccc(C)cc1[N+](=O)[O-]`, the growth inhibition was -42.5%.
`Cc1cnc2c(C)ccc([N+](=O)[O-])c2c1NCCCN(C)C`: the growth inhibition was 16.9%.
Consider `CCOc1ccc2nc(C)ccc2c1`, for which the growth inhibition was 4.95%.
On the same count and under the same terms, next, `O=C(Cc1nc2sc3c(c2c(=O)[nH]1)CCCC3)Nc1ccccc1`: -4%; `CC(OC(C)C(N)=O)C(N)=O` (stereo not given): 4.9%.
As to `O=[N+]([O-])c1ccccc1-c1ccccc1[N+](=O)[O-]`, the growth inhibition is -24.4%.
The same measure, in the same setting: next, `C/C=C\C=N\NC(=O)C(=O)N/N=C/C=C\C`: -8.5%; `CNn1c(C)n[nH]c1=O`: 3.4%; `Cc1ccccc1NC(=O)Cc1csc2[n+]1C(=O)/C(=C\c1ccc3c(c1)OCO3)S2`: 11.2%.
Regarding `CC(=O)CC(C)(C)S(=O)(=O)Cc1ccccc1`, the growth inhibition is 19.4%.
In the case of `CCCCOP(=O)(Cc1ccc(Cl)cc1Cl)OCCCC`, the growth inhibition was 99.4% (active).
Take `CCCCc1cccc2c1OCO2`: the growth inhibition was -12.5%.
`CCOc1ccc(/C=N/O)cc1OCC`: the growth inhibition is -2.1%.
For the compound `CCOC(=O)/C(C#N)=N\Nc1ccccc1`, the growth inhibition was -1.85%.
Consider `CC(=O)NCCCCN(CCCNC(C)=O)C(=O)CNS(=O)(=O)c1cccc2c(N(C)C)cccc12`, for which the growth inhibition was 17.6%.
Turning to `O=C1/C(=C/c2ccc3c(c2)OCO3)CCC1CN1CCOCC1` (stereo not given), the growth inhibition was 90.2% (active).
`O=C(CCCC(=O)NNC(=O)Nc1cccc(Cl)c1)NNC(=O)Nc1cccc(Cl)c1`: the growth inhibition was -1.7%.
For `CC(=O)OCC1COC(C2CC=CCC2C)O1` (stereo not given), the growth inhibition is 13.6%.
For the compound `O=c1c2ccccc2oc2nc3ccc(Cl)cc3n12`, the growth inhibition was 10.6%.
For the compound `CCOC(=O)/C(Cl)=C1\SN(C(=O)OCC)N=C1C`, the growth inhibition was 3.8%.
The same measure, in the same setting: next, `C=C(C)CNCCN`: 26.6%.
On the same count and under the same terms, next, `COc1c2ccoc2c(S(=O)(=O)Nc2ccc(Cl)cc2)c2oc(C)cc(=O)c12`: -11.8%.
On to `COc1ccc2c(c1)C13CCCC(C)(C(=O)NC1)C3CC2` (stereo not given), for which the growth inhibition was 2.35%.
The same measure, in the same setting: next, `CNc1ccccc1C`: 18.9%.
Consider `NC(=O)C1CC2CC(Cl)C1C2` (stereo not given), for which the growth inhibition was 9.65%.
Consider `CC(C)[N+](=C1O[B-](c2ccccc2)(c2ccccc2)O[B-]1(c1ccccc1)[C+]1CCCCC1)C(C)C` (stereo not given), for which the growth inhibition is 2.15%.

A short description of another assay: NCI Yeast Anticancer Drug Screen. Data for the mlh1 rad18 strain (AID 175). The settings on record: S. cerevisiae mlh1 rad18 strain growth inhibition; at 50.0 µM; stronger effect = higher value. The essentials: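 A repair-deficient yeast strain is exposed to test compound, and growth is scored relative to vehicle-treated controls.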
With `COc1ccc([N+](=O)[O-])c2c1CONC2(C)C(=O)O` (stereo not given), the growth inhibition was 16.2%.
Take `COC(=O)C(C(=O)C(=O)Nc1ccccc1C(C)=O)c1nc2ccc(Cl)cc2[nH]c1=O` (stereo not given): the growth inhibition is -14.4%.
Still for that read-out and setting: next, `CCCCCCCCCCCCCCCCCC1(c2ccccc2)NC(=O)NC1=O` (stereo not given): -13.1%.
Consider `CCCCCCCCCC(=O)N/N=C/c1cccnc1`, for which the growth inhibition is 91.3% (active).
Turning to `N#C/C(=C(/Cc1ccc(F)cc1)NP(=O)(c1ccccc1)c1ccccc1)c1ccc(F)cc1`, the growth inhibition was -2.35%.
The same measure, in the same setting: next, `CCCCCCCCCCCCCCCCC1=C(C(=O)OC)NC(N)=NC1O` (stereo not given): 22.1%.
`C=CC1CNCCC1CC(=O)OCC` (stereo not given): the growth inhibition was -24.4%.
`C#Cc1cccc(N=Cc2cc(Cl)cc(C)c2O)c1`: the growth inhibition is 33.7%.
The same measure, in the same setting: next, `O=C(c1ccccc1)C1Nc2ccccc2CO1` (stereo not given): 28.9%; `ClC(Cl)C1OCCOCCO1`: -5.8%; `CCC(CC)C(=O)NCC(=O)NO`: 9.15%.
On to `OC(CNc1ccc(Cl)cc1)CN1CCOCC1` (stereo not given), for which the growth inhibition is 42%.
In the case of `[N-]=[N+]=NC[C@H]1OCO[C@H](CN=[N+]=[N-])[C@H]2OCCOCCOc3ccccc3OCCOCCO[C@@H]21`, the growth inhibition is -18.1%.
For `CCOC(=O)C(=CNc1ccc(NC2=NCC(C)S2)cc1)C(=O)OCC` (stereo not given), the growth inhibition was -47%.
The same measure, in the same setting: next, `CC(=O)Nc1ccc(C)cc1[N+](=O)[O-]`: -43.2%; `Cc1cnc2c(C)ccc([N+](=O)[O-])c2c1NCCCN(C)C`: 52%; `CCOc1ccc2nc(C)ccc2c1`: 17.7%.
As to `O=C(Cc1nc2sc3c(c2c(=O)[nH]1)CCCC3)Nc1ccccc1`, the growth inhibition is -17.6%.
For the compound `CC(OC(C)C(N)=O)C(N)=O` (stereo not given), the growth inhibition was -1.15%.
As to `O=[N+]([O-])c1ccccc1-c1ccccc1[N+](=O)[O-]`, the growth inhibition was -10.8%.
On the same count and under the same terms, next, `C/C=C\C=N\NC(=O)C(=O)N/N=C/C=C\C`: -0.75%; `CNn1c(C)n[nH]c1=O`: 17.1%; `Cc1ccccc1NC(=O)Cc1csc2[n+]1C(=O)/C(=C\c1ccc3c(c1)OCO3)S2`: 7%.
The same measure, in the same setting: next, `CC(=O)CC(C)(C)S(=O)(=O)Cc1ccccc1`: 6.3%; `CCCCOP(=O)(Cc1ccc(Cl)cc1Cl)OCCCC`: 99.5% (active).
Same read-out and setting: next, `CCCCc1cccc2c1OCO2`: 36.8%; `CCOc1ccc(/C=N/O)cc1OCC`: -2.6%; `CCOC(=O)/C(C#N)=N\Nc1ccccc1`: -12.9%.
With `CC(=O)NCCCCN(CCCNC(C)=O)C(=O)CNS(=O)(=O)c1cccc2c(N(C)C)cccc12`, the growth inhibition was -8.65%.
As to `O=C1/C(=C/c2ccc3c(c2)OCO3)CCC1CN1CCOCC1` (stereo not given), the growth inhibition is 90.5% (active).
Regarding `O=C(CCCC(=O)NNC(=O)Nc1cccc(Cl)c1)NNC(=O)Nc1cccc(Cl)c1`, the growth inhibition was -10.6%.
On the same count and under the same terms, next, `CC(=O)OCC1COC(C2CC=CCC2C)O1` (stereo not given): -7.6%.
On the same count and under the same terms, next, `O=c1c2ccccc2oc2nc3ccc(Cl)cc3n12`: -1.85%.
Take `CCOC(=O)/C(Cl)=C1\SN(C(=O)OCC)N=C1C`: the growth inhibition was 3.65%.
As to `C=C(C)CNCCN`, the growth inhibition is 16.3%.
Take `COc1c2ccoc2c(S(=O)(=O)Nc2ccc(Cl)cc2)c2oc(C)cc(=O)c12`: the growth inhibition was -24.8%.
On to `COc1ccc2c(c1)C13CCCC(C)(C(=O)NC1)C3CC2` (stereo not given), for which the growth inhibition was -11.7%.
In the case of `CNc1ccccc1C`, the growth inhibition was 23%.
For the compound `NC(=O)C1CC2CC(Cl)C1C2` (stereo not given), the growth inhibition is -22.1%.
Take `CC(C)[N+](=C1O[B-](c2ccccc2)(c2ccccc2)O[B-]1(c1ccccc1)[C+]1CCCCC1)C(C)C` (stereo not given): the growth inhibition is 2.2%.
